Broadly, the AC50 is the concentration giving half of the maximal activity seen.

Results filed as inconclusive are left out. Calls of active or inactive are those of the source. How the source made its calls: active means hit-call score of the fitted dose curve at least 0.9, where 1 is the maximum; inconclusive means response in the unintended direction; inactive means score below 0.9.

Here are results for 10 compounds from PubChem BioAssay (EPA / NIEHS).

The target in assay [1] is human Protein Tyrosine Phosphatase Non-receptor Type 6 (PTPN6), PTPN6 (gene 5777) (UniProt P29350). In words: NVS_ENZ_hPTPN6: NovaScreen (NVS) Enzymatic Assay for human Protein Tyrosine Phosphatase Non-receptor Type 6 (PTPN6) (AID 2283210). In outline:
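Recombinant human PTPN6 from SF9 cells, enzyme activity followed by fluorescence after mobility-shift separation of substrate and product at 1.33 h. Chemicals first tested at a single 25 uM in duplicate, then confirmed across concentration series; loss of signal relative to DMSO.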

Assay [2] concerns the target Tyrosine-protein phosphatase non-receptor type 12 (Homo sapiens) (UniProt Q05209). Kind of assay: NVS_ENZ_hPTPN12: NovaScreen (NVS) Enzymatic Assay for human Protein Tyrosine Phosphatase Non-receptor Type 12 (PTPN12) (AID 2283204). An outline of the steps:
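Single-concentration duplicates (25 uM) preceded singleton concentration-response up to 50 uM for chemicals passing threshold. Cell-free recombinant PTPN12 activity was read 1.33 h after dosing via fluorescence after mobility-shift separation; loss of signal versus DMSO.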

The target in assay [3] is human Sirtuin 2 (SIRT2), SIRT2 (gene 22933) (UniProt Q8IXJ6). In words: NVS_ENZ_hSIRT2: NovaScreen (NVS) Enzymatic Assay for human Sirtuin 2 (SIRT2) (AID 2283217). In outline: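 Single-point duplicate screen at 25 uM, then concentration-response (max 50 uM) for chemicals passing threshold. Enzyme activity of recombinant human SIRT2 measured after 1 hr by fluorescence with mobility-shift separation of product; DMSO baseline.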

The target of assay [4] is human Protein Tyrosine Phosphatase Receptor Type M (PTPRM), PTPRM (gene 5797) (UniProt P28827). Kind of assay: NVS_ENZ_hPTPRM: NovaScreen (NVS) Enzymatic Assay for human Protein Tyrosine Phosphatase Receptor Type M (PTPRM) (AID 2283215). In outline:
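Read-out is fluorescence after electrophoretic separation of substrate and product, taken 1.33 h post-dosing with recombinant enzyme. Compounds screened at 25 uM in duplicate, then concentration series for actives; activity as signal loss relative to DMSO.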

Assay [5] concerns the target Tyrosine-protein phosphatase non-receptor type 13 (Homo sapiens) (UniProt Q12923). In words: NVS_ENZ_hPTPN13: NovaScreen (NVS) Enzymatic Assay for human Protein Tyrosine Phosphatase Non-receptor Type 13 (PTPN13) (AID 2283205). In outline: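 Screened first at a single 25 uM in duplicate; compounds passing the threshold (e.g. 30% inhibition) were rerun in concentration series, top 50 uM. Recombinant enzyme, fluorescent substrate, mobility-shift separation, 0.5 h read. Data fitted as inhibition relative to DMSO.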

Assay [6] concerns the target Tyrosine-protein phosphatase non-receptor type 14 (Homo sapiens) (UniProt Q15678). In words: NVS_ENZ_hPTPN14: NovaScreen (NVS) Enzymatic Assay for human Protein Tyrosine Phosphatase Non-receptor Type 14 (PTPN14) (AID 2283206). In outline: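 Fluorescent substrate turnover by recombinant human PTPN14 was measured 0.5 h after compound addition, with substrate and product separated by mobility shift. Single-point screening at 25 uM, then concentration-response up to 50 uM for chemicals meeting threshold (e.g., 30% inhibition).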

For assay [7], the target named is human Protein Tyrosine Phosphatase Non-receptor Type 4 (PTPN4), PTPN4 (gene 5775) (UniProt P29074). Kind of assay: NVS_ENZ_hPTPN4: NovaScreen (NVS) Enzymatic Assay for human Protein Tyrosine Phosphatase Non-receptor Type 4 (PTPN4) (AID 2283208). In outline:
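Screened in duplicate at 25 uM, with hits then titrated to a top concentration of 50 uM. Recombinant Sf9-derived PTPN4 turnover was read by fluorescence with electrophoretic separation, 1.33 h after compound addition. DMSO served as baseline.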

Assay [8] deals with human Protein Tyrosine Phosphatase Receptor Type F (PTPRF), PTPRF (gene 5792) (UniProt P10586). Kind of assay: NVS_ENZ_hPTPRF: NovaScreen (NVS) Enzymatic Assay for human Protein Tyrosine Phosphatase Receptor Type F (PTPRF) (AID 2283213). An outline of the steps:
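Cell-free fluorescence enzyme assay with recombinant protein and substrate; product separated by electrophoretic mobility shift. Read 1 h after dosing, single 25 uM duplicate screen, then concentration-response up to 50 uM; loss of signal vs DMSO.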

For assay [9], the target named is human Rho Associated Coiled-coil Containing Protein Kinase 1 (ROCK1), ROCK1 (gene 6093) (UniProt Q13464). Kind of assay: NVS_ENZ_hROCK1: NovaScreen (NVS) Enzymatic Assay for human Rho Associated Coiled-coil Containing Protein Kinase 1 (ROCK1) (AID 2283214). An outline of the steps: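 Compounds first run in duplicate at 25 uM against recombinant human ROCK1, then followed in concentration series. Kinase activity was read 1 h post-dosing by fluorescence with mobility-shift separation, as signal loss relative to DMSO.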

The target of assay [10] is human Protein Tyrosine Phosphatase Receptor Type B (PTPRB), PTPRB (gene 5787) (UniProt P23467). In words: NVS_ENZ_hPTPRB: NovaScreen (NVS) Enzymatic Assay for human Protein Tyrosine Phosphatase Receptor Type B (PTPRB) (AID 2283211). An outline of the steps: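 Recombinant human PTPRB with a fluorescent substrate, product separated by electrophoretic mobility shift; read 1 h after dosing. Primary screen in duplicate at 25 uM; actives then retested in concentration series; loss of signal versus DMSO.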

Chain of Tyrosine-protein phosphatase non-receptor type 12 (Homo sapiens) (Q05209 whole entry, looked up): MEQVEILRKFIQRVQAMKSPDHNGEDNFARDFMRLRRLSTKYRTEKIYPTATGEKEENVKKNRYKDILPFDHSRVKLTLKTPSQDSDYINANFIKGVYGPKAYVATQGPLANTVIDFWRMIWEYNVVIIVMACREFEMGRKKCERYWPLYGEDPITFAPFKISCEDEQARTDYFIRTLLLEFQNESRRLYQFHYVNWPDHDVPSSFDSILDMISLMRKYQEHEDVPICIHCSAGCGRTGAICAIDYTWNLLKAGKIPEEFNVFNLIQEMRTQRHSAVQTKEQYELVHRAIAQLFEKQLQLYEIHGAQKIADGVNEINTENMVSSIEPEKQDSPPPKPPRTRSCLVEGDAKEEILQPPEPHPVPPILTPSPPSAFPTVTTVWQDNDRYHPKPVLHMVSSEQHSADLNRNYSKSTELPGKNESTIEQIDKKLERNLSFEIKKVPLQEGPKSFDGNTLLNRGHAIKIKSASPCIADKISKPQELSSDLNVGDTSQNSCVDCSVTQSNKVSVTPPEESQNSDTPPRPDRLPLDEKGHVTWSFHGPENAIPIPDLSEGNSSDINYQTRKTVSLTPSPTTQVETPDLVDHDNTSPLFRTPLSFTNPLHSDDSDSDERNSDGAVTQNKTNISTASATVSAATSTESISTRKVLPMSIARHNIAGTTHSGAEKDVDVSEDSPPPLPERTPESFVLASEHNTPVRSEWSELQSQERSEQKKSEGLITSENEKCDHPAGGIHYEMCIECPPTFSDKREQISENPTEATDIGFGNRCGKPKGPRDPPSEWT
Chain of human Protein Tyrosine Phosphatase Non-receptor Type 6 (PTPN6), PTPN6 (gene 5777) (P29350 whole entry, looked up): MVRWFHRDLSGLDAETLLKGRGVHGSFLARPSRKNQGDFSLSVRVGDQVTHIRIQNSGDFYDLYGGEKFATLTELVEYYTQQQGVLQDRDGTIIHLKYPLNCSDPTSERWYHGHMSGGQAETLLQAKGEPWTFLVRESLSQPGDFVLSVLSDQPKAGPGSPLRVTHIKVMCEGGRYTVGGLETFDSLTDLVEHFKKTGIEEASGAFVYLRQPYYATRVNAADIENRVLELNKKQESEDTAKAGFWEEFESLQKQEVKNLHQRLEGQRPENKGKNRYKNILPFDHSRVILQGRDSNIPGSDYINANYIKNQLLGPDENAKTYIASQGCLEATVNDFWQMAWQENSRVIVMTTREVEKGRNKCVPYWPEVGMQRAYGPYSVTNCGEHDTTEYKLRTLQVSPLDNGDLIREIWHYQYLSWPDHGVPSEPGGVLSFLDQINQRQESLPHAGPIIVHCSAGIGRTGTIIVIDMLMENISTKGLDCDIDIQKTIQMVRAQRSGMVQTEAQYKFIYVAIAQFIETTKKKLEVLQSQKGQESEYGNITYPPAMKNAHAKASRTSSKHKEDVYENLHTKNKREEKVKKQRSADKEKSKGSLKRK
Chain of human Protein Tyrosine Phosphatase Non-receptor Type 4 (PTPN4), PTPN4 (gene 5775) (P29074 whole entry, looked up): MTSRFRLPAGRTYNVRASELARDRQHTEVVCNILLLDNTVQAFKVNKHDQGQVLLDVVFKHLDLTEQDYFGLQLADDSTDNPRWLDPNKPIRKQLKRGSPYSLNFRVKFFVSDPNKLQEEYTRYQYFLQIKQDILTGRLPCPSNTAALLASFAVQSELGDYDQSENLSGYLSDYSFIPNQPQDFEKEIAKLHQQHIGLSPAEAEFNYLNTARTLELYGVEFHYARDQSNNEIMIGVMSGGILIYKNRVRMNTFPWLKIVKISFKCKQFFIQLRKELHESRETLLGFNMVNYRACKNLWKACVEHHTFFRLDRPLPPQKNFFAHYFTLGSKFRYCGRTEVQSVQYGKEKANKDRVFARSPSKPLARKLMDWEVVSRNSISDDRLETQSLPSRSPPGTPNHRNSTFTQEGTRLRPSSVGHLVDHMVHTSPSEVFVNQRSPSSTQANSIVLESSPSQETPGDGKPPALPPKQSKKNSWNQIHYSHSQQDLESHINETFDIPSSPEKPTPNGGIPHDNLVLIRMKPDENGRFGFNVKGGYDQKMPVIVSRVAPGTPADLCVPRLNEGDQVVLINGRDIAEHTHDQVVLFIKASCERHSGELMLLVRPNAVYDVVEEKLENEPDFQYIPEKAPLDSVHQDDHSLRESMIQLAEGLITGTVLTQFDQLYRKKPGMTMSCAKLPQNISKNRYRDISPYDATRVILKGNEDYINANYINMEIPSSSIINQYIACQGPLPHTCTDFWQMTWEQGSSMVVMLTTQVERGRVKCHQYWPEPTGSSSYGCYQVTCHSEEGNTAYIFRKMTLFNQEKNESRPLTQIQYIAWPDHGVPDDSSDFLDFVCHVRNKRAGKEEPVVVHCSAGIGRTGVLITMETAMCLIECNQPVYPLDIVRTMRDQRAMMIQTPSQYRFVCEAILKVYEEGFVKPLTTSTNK
Chain of Tyrosine-protein phosphatase non-receptor type 14 (Homo sapiens) (Q15678 whole entry, looked up): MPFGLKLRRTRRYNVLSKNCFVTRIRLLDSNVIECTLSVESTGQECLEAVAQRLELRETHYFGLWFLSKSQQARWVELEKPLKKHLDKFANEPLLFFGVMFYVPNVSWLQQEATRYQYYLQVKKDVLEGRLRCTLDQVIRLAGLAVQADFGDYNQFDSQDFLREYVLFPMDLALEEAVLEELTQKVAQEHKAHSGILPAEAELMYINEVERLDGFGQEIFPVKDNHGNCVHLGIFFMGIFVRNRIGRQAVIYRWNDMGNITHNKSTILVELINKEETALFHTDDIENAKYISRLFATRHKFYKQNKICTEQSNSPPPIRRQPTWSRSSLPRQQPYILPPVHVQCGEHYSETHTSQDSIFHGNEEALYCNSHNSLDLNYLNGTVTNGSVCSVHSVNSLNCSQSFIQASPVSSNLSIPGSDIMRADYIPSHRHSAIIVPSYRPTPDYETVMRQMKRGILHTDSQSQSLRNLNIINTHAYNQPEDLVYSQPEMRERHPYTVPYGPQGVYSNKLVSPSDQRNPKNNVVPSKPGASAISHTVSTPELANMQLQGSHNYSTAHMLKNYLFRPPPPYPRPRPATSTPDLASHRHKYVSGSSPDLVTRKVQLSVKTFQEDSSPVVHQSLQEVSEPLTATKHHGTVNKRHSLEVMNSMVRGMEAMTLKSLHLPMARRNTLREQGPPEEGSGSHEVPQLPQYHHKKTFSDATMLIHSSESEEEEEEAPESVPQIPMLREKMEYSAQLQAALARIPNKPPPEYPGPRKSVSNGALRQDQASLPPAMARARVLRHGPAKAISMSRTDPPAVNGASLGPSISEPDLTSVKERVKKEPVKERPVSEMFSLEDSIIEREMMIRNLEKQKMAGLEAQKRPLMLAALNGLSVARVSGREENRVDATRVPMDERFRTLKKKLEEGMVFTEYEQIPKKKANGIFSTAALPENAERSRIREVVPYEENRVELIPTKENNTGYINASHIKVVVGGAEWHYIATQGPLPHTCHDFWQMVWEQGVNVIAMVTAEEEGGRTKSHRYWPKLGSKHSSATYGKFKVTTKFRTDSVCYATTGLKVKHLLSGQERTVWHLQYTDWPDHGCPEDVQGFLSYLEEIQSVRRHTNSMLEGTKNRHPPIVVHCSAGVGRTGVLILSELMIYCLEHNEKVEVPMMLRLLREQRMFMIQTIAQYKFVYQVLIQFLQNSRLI
Chain of human Protein Tyrosine Phosphatase Receptor Type M (PTPRM), PTPRM (gene 5797) (P28827 whole entry, looked up): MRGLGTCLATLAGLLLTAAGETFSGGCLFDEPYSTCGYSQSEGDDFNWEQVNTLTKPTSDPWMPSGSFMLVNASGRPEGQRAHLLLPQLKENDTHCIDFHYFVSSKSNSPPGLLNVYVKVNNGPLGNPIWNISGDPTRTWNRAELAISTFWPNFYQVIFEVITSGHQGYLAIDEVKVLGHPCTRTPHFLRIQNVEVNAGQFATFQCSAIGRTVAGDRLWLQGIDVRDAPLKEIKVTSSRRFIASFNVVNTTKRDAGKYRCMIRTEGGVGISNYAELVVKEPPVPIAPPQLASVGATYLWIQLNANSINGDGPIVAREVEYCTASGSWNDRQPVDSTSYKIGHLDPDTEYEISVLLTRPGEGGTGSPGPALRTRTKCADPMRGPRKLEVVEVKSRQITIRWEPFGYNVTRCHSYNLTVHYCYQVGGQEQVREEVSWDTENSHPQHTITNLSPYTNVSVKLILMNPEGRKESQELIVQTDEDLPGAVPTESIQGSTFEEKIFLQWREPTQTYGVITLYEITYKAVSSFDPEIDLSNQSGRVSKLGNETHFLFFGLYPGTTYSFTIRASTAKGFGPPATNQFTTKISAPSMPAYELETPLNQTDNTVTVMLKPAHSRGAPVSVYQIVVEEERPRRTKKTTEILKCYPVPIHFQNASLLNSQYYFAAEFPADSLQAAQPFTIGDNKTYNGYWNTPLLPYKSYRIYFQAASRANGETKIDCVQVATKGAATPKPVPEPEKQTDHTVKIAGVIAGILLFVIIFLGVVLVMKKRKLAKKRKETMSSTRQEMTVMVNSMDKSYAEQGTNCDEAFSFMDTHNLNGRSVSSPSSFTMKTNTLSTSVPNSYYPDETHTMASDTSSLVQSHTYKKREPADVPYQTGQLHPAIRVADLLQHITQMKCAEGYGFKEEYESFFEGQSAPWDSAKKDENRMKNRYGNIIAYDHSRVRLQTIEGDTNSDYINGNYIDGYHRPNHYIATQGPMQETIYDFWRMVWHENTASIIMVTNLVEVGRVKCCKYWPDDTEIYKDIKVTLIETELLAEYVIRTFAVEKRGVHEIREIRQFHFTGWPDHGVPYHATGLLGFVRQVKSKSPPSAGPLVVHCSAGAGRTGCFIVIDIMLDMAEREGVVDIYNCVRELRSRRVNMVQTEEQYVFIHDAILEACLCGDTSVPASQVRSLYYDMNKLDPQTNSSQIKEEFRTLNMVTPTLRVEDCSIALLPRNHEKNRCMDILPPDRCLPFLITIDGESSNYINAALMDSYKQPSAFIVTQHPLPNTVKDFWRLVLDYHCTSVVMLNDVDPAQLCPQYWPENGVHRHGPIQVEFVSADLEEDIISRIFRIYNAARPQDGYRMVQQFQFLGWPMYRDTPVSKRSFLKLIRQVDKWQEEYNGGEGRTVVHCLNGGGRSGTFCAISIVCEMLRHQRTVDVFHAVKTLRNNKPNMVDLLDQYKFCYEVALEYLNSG

For the compound `O=C1OC(=O)C2C3C=CC(C3)C12` (stereo unspecified), the result in [1] was inactive.

Regarding `CCC(C)(C)C(=O)O[C@H]1C[C@@H](C)C=C2C=C[C@H](C)[C@H](CC[C@@H]3C[C@@H](O)CC(=O)O3)[C@H]21`, in [2], the AC50 was 33.5 µM (active).

With `O=C1CCCCCN1`, the compound was called inactive in [1].

In the case of `COc1cccc(-c2ccc(/C=C\CN3CCCCCC3)cc2Cl)c1`, the AC50 in assay [3] was 16.6 µM (active).

Take `O=P(OC(CCl)CCl)(OC(CCl)CCl)OC(CCl)CCl`: in assay [4], the result was inactive.

On to `O=C(O)c1cc(N=Nc2ccc(S(=O)(=O)Nc3ccccn3)cc2)ccc1O`, for which the outcome in [2], in assay [5], in assay [6], in [7], in assay [8] and in assay [4] was inactive.

Take `COC(=O)c1c(Cl)c(Cl)c(C(=O)OC)c(Cl)c1Cl`: the call in assay [9] was inactive.

`O=c1n(CC2CO2)c(=O)n(CC2CO2)c(=O)n1CC1CO1` (stereo unspecified): the compound was classed as inactive in assay [1].

Regarding `O=C(O)CC(O)C(=O)O` (stereo unspecified), the half-maximal activity concentration (AC50) in assay [7] is 39.2 µM (active).

As to `Cc1ccc(N)cc1O`, the outcome in assay [2], in [5], in [6], in [7], in [10] and in assay [8] was inactive. Besides, the compound was classed as inactive in [3].
